Measurements taken from the supplement of paper PMC13380429.

tested on: Vero E6 infected with SARS-CoV-2; assay: morphology score (similarity to uninfected cells); higher = more like uninfected cells; details: 24 h

Row | Structure (SMILES) | morphology score
1 | CCOc1ccc(NC(=S)N2CCC(C(O)(c3ccccc3)c3ccccc3)CC2)cc1 (10 µM) | 0.267
2 | c1ccc2c(c1)[I+]c1ccccc1-2 [diphenyleneiodonium] (0.833333 µM) | 0.143
3 | C[C@@H]1CN([C@H]2CC[C@](C#N)(c3ccc(F)cc3)CC2)CC[C@]1(C(=O)O)c1ccccc1 [levocabastine] (10 µM) | -0.0824
4 | CCn1cc(C(=O)O)c(=O)c2cc(F)c(N3CCNCC3)nc21 [enoxacin] (10 µM) | 0.124
5 | c1ccc(-c2n[nH]c3c2oc2ccccc23)cc1 (10 µM) | 0.0627
6 | Cc1cc(OCCN2CCOCC2)nn1-c1ccc2ccccc2c1 (10 µM) | 0.0539
7 | Cc1cc(S(=O)(=O)O)c2c(C)ccc(C(C)C)cc1-2 [sodium-gualenate] (10 µM) | 0.0593
8 | O=C(NCC1(N2CCN(c3ccccc3)CC2)CCOCC1)c1cccnc1Sc1ccccc1 (10 µM) | -0.047

tested on: Vero E6 infected with SARS-CoV-2; assay: SARS-CoV-2 infection rate relative to infected DMSO; higher = more infection, active = 60 or less; details: 24 h

Row | Structure (SMILES) | SARS-CoV-2 infection rate
9 | CC(=O)Oc1ccc(C(c2ccc(OC(C)=O)cc2)c2ccccn2)cc1 [bisacodyl] (10 µM) | 85.5% (inactive)
10 | CC[N+](CC)(CC)CCOc1cccc(OCC[N+](CC)(CC)CC)c1OCC[N+](CC)(CC)CC [gallamine-triethiodide] (10 µM) | 112% (inactive)
11 | C/C(=C\CNc1ncnc2[nH]cnc12)CO [zeatin] (10 µM) | 106% (inactive)
12 | C[N+]1(C)CCC(=C(c2ccccc2)c2ccccc2)CC1 [diphemanil] (10 µM) | 95.5% (inactive)
13 | CN[C@@H](C)C(=O)N[C@H](C(=O)N1CCC[C@H]1C(=O)N[C@H]1c2ccccc2C[C@H]1OCC#CC#CCO[C@@H]1Cc2ccccc2[C@@H]1NC(=O)[C@@H]1CCCN1C(=O)[C@@H](NC(=O)[C@H](C)NC)C1CCCCC1)C1CCCCC1 (10 µM) | 112% (inactive)
14 | O=P1(NCCCl)OCCCN1CCCl (stereo not drawn) [ifosfamide] (10 µM) | 97.5% (inactive)
15 | CC(C)C[C@@H](C=O)NC(=O)[C@H](CC(C)C)NC(=O)[C@H](CC(C)C)NC(=O)OCc1ccccc1 (10 µM) | 66% (inactive)
16 | CNC(=O)c1cc(COc2nnc(Nc3ccc(Cl)cc3)c3ccoc23)ccn1 [telatinib] (10 µM) | 107% (inactive)
17 | O=C(Nc1cccc(Cl)c1)Nc1ncc(CCNc2ncnc3ccsc23)s1 (10 µM) | 80% (inactive)
18 | CCCOc1ccc(Br)cc1-c1cc(-c2ccc(Cl)cc2)[nH]c1-c1ccncc1 (10 µM) | 100% (inactive)
19 | Clc1ccc(CCCOCCCN2CCCCC2)cc1 [pitolisant] (10 µM) | 81% (inactive)
20 | O=C(O)CCC(=O)Nc1ccc(S(=O)(=O)Nc2nccs2)cc1 [succinylsulfathiazole] (10 µM) | 100% (inactive)
21 | CC1(C)OC[C@H](NC(=O)Nc2ccc(Br)cc2Br)[C@H](c2ccccc2)O1 (10 µM) | 112% (inactive)
22 | CC[C@]12C=CCN3CC[C@@]4(c5cc([C@@]6(C(=O)OC)C[C@@H]7C[C@@H](C(C)(F)F)CN(Cc8c6[nH]c6ccccc86)C7)c(OC)cc5N(C)[C@H]4[C@@](O)(C(=O)OC)[C@@H]1OC(C)=O)[C@@H]32 [Vinflunine Ditartrate] (10 µM) | 105% (inactive)
23 | CC1(C)CN(C(=O)c2ccc(-c3cccc4nc(NC(=O)C5CC5)nn34)cc2)C1 [solcitinib] (10 µM) | 110% (inactive)
24 | COc1cc2c(Nc3ccc(Cl)c(Cl)c3F)ncnc2cc1OC[C@@H]1C[C@@H]2CN(C)C[C@@H]2C1 (10 µM) | 120% (inactive)
25 | NCc1c[nH]c(=S)n1[C@H]1CCc2c(F)cc(F)cc2C1 [nepicastat] (10 µM) | 104% (inactive)
26 | CNC(=O)c1c(C)oc2cc(Oc3ncnc4cc(OC)c(OC)cc34)ccc12 [fruquintinib] (10 µM) | 110% (inactive)
27 | COCCOC(=O)C1=C(C)NC(C)=C(C(=O)OC(C)C)C1c1cccc([N+](=O)[O-])c1 (stereo not drawn) [nimodipine] (10 µM) | 92% (inactive)
28 | NC(=O)NCCC[C@H](N)C(=O)O [L-citrulline] (10 µM) | 112% (inactive)

Row | Structure (SMILES) | SARS-CoV-2 infection rate
29 | CCOc1cc(N)c(Cl)cc1C(=O)NCC1CN(Cc2ccc(F)cc2)CCO1 (stereo not drawn) [mosapride] (10 µM) | 89.5% (inactive)
30 | O=C(O)c1ccc2nc(-c3cc(Cl)cc(Cl)c3)oc2c1 [tafamidis-meglumine] (10 µM) | 90.5% (inactive)
31 | CCCCCCCCCCC(CO)CCCCCCCC (stereo not drawn) [2-octyldodecan-1-ol] (10 µM) | 110% (inactive)
32 | CC(C)C[C@H](NC(=O)CNC(=O)c1cc(Cl)ccc1Cl)B1OC(=O)C(CC(=O)O)(CC(=O)O)O1 [ixazomib-citrate] (0.833333 µM) | 106% (inactive)
33 | C[C@H]1NC(=O)NC1=O [5-methylhydantoin-(D)] (10 µM) | 102% (inactive)
34 | Cc1cccc(Nc2nc(-c3ccncc3)cs2)c1 (0.833333 µM) | 61% (inactive)
35 | Nc1ccc(O)c(C(=O)O)c1 [mesalazine] (10 µM) | 93.5% (inactive)
36 | Cc1cc(C)c(NC(=O)N(Cc2ccc3c(c2)Cc2ccccc2-3)C2CCCCCC2)c(C)c1 (10 µM) | 106% (inactive)
37 | Cc1c(-c2ccc(O)cc2)n(Cc2ccc(OCCN3CCCCCC3)cc2)c2ccc(O)cc12 [bazedoxifene] (0.833333 µM) | 101% (inactive)
38 | OC(CCN1CCCCC1)(c1ccccc1)C1CCCCC1 (stereo not drawn) [trihexyphenidyl] (10 µM) | 92% (inactive)
39 | Cc1ccc(S(=O)(=O)NC2c3ccccc3Oc3ccccc32)cc1 (10 µM) | 95.5% (inactive)
40 | Cc1cc(-c2ncc(CC(=O)Nc3ccc(-c4cnccn4)cn3)cc2C)ccn1 (10 µM) | 111% (inactive)
41 | CCOc1ccc(NC(=S)N2CCC(C(O)(c3ccccc3)c3ccccc3)CC2)cc1 (10 µM) | 86.5% (inactive)
42 | c1ccc2c(c1)[I+]c1ccccc1-2 [diphenyleneiodonium] (0.833333 µM) | 108% (inactive)
43 | C[C@@H]1CN([C@H]2CC[C@](C#N)(c3ccc(F)cc3)CC2)CC[C@]1(C(=O)O)c1ccccc1 [levocabastine] (10 µM) | 112% (inactive)
44 | CCn1cc(C(=O)O)c(=O)c2cc(F)c(N3CCNCC3)nc21 [enoxacin] (10 µM) | 105% (inactive)
45 | c1ccc(-c2n[nH]c3c2oc2ccccc23)cc1 (10 µM) | 98.5% (inactive)
46 | Cc1cc(OCCN2CCOCC2)nn1-c1ccc2ccccc2c1 (10 µM) | 99.5% (inactive)
47 | Cc1cc(S(=O)(=O)O)c2c(C)ccc(C(C)C)cc1-2 [sodium-gualenate] (10 µM) | 96.5% (inactive)
48 | O=C(NCC1(N2CCN(c3ccccc3)CC2)CCOCC1)c1cccnc1Sc1ccccc1 (10 µM) | 112% (inactive)
